Measurements reported in PubChem BioAssay (EPA / NIEHS).
“And” between values parts separate entries of the source, which are not always exact repeats. Equal values may be shown once. Some structures have more than one record in an assay (separate samples or runs), and their calls can disagree. The source made the active and inactive calls. The calls were made as follows: active = hit-call score of the fitted dose curve at least 0.9, where 1 is the maximum; inactive = score below 0.9.

Read-out: Monocyte Chemoattractant Protein-1 (MCP1), CCL2 (gene 6347)
Assay: BSK_3C_MCP1: BioMAP Diversity Plus: 3C Assay for Monocyte Chemoattractant Protein-1 (MCP1) Biomarker Activity (AID 2283017)
Conditions: primary human endothelial cells (HUVEC); actives raise or lower the signal
Procedure: BSK_3C is a cell-based, multiplexed-readout assay that uses umbilical vein endothelium, a human vascular primary cell, with measurements taken at 24 hours after chemical dosing in a 96-well plate.BSK_3C_MCP1 is an assay component measured in the BSK_3C assay. It measures MCP-1 antibody related to regulation of gene expression using ELISA technology.Data from the assay component BSK_3C_MCP1 was analyzed into 1 assay endpoint. This assay endpoint, BSK_3C_MCP1, was analyzed with bidirectional fitting relative to DMSO as the negative control and baseline of activity. Using a type of binding reporter, gain or loss-of-signal activity can be used to understand changes in the signaling as they relate to the gene CCL2. Furthermore, this assay endpoint can be referred to as a primary readout, because this assay has produced multiple assay endpoints where this one serves a signaling function. To generalize the intended target to other relatable targets, this assay endpoint is annotated to the cytokine intended target family, where the subfamily is chemotactic factor.
The levels of cell surface (or secreted, indicated by the prefix "s") biomarker endpoints were measured by ELISA. Overt cytotoxicity to cells in confluent adherent cultures (all systems other than the BT system) was assessed by measuring total protein levels using sulforhodamine B (SRB) staining in parallel cultures at the time of biomarker measurements, indicated as SRB endpoints. For proliferation assays for adherent cell types, individual cell types are cultured at sub-confluence and relative cell numbers quantified by SRB staining at time points optimized for each system (48 h: 3C and CASM3C systems; 72 h: BT and HDF3CGF systems; 96 h: SAg system). SRB was performed by staining cells with 0.1% SRB after fixation with 10% TCA and reading wells at 560 nm.Viability and proliferation of PBMC (T cells) was quantified by Alamar Blue reduction for the SAg and BT systems. For PBMC viability (referred to as PBMC Cytotoxicity within the assay endpoint names), cells were plated (75,000/well in a 96-well plate) and then chemical samples added for 1 h before addition of activators, SEB and TSST-1 (20 ng/mL final concentration each). Cells were incubated for 90 h. Then, Alamar Blue (20 uL/well) (Invitrogen, Cat DAL1100) was added for 6 h, and the plates were read with a fluorescence microplate reader at 546/580 nm (excitation/emission). For PBMC proliferation, cells were plated and activated as above but incubated for only 16 h prior to addition of Alamar Blue. Plates were read after 6 h.

Which outcome does the source give for `O=C=Nc1cccc2c(N=C=O)cccc12` here?
The outcome was “inactive”.

With `NS(=O)(=O)C(F)(F)C(F)(F)C(F)(F)C(F)(F)C(F)(F)C(F)(F)F` as the molecule, how does the outcome read?
Its outcome is “inactive”.

How did the outcome turn out when `C[C@]12CC[C@H]3C(=CCc4cc(O)ccc43)[C@@H]1CCC2=O` was run?
The outcome was “inactive”.

How did the outcome turn out when `Nc1cc([N+](=O)[O-])cc(Cl)c1O` was run?
Its outcome is “inactive”.

How did the outcome turn out when `FC(F)(F)C(F)(F)C(F)(F)C(F)(F)C(F)(F)C(F)(F)C(F)(F)CCI` was run?
Its outcome is “inactive”.

`C=C(C)C(=O)OCC(F)(F)C(F)(F)C(F)(F)C(F)F` was tested. Which outcome did it give?
Its outcome is “inactive”.

Which outcome does the source give for `OCC(O)CC(F)(F)C(F)(F)C(F)(F)C(F)(F)F` (stereo not given) here?
The outcome was “inactive”.

`CC(C)(C)c1cc(CCC(=O)NCCCCCCNC(=O)CCc2cc(C(C)(C)C)c(O)c(C(C)(C)C)c2)cc(C(C)(C)C)c1O` was tested. Which outcome did it give?
Its outcome is “inactive”.

For `CC1=CC2C3C=CC(C3)C2C1C` (stereo not given), which outcome is on record?
Its outcome is “inactive”.

`Brc1nc2ccccc2s1` was tested. Which outcome did it give?
Its outcome is “inactive”.

For `C=CC(=O)OCC(F)(F)C(F)(F)C(F)(F)C(F)(F)C(F)(F)C(F)(F)C(F)(F)C(F)F`, which outcome is on record?
Its outcome is “inactive”.

For `NC(O)(C(F)(F)F)C(F)(F)F`, which outcome is on record?
Its outcome is “inactive”.

`CCOC(C=C(C)CCC=C(C)C)OCC` was tested. Which AC50 did it give?
The AC50 was 32.1 µM (active).

With `O=C(O)C(F)(F)C(F)(F)C(F)(F)C(=O)O` as the molecule, how does the outcome read?
The outcome was “inactive”.

With `CCN(CC)c1ccc2c(c1)Oc1cc(N(CC)CC)ccc1C21OC(=O)c2ccccc21` as the molecule, how does the AC50 read?
The AC50 was 10 µM (active).

For `CCN(CC)c1ccc(N=Nc2ccccc2)cc1`, which AC50 is on record?
Its AC50 is 30.6 µM (active).

How did the outcome turn out when `O=C(O)C(F)(F)C(F)(F)C(F)(F)OC(F)(F)F` was run?
Its outcome is “inactive”.

Which outcome does the source give for `CCOC(=O)CC(=O)C(F)(F)C(F)(F)F` here?
The outcome was “inactive”.

How did the outcome turn out when `OCC(F)(F)C(F)(F)C(F)(F)C(F)(F)C(F)(F)C(F)(F)CO` was run?
The outcome was “inactive”.

How did the outcome turn out when `CCN(CC)c1ccc(C=O)cc1` was run?
Its outcome is “inactive”.

`Cc1cc(O)c(C(C)(C)C)cc1C(C)(C)C` was tested. Which AC50 did it give?
The AC50 was 4.59 µM (active).

Which outcome does the source give for `OCC(F)(F)C(F)(F)C(F)(F)CO` here?
The outcome was “inactive”.

For `O=C(O)C(F)(F)OC(F)(F)C(F)(F)OC(F)(F)C(F)(F)OC(F)(F)F`, which outcome is on record?
The outcome was “inactive”.

Which outcome does the source give for `NC(=O)C(F)(F)C(F)(F)C(F)(F)F` here?
Its outcome is “inactive”.

How did the outcome turn out when `CCN(CC)c1ccc(C=O)c(O)c1` was run?
The outcome was “inactive”.

For `FC(F)(F)C(F)(F)C(F)(F)CC1CO1` (stereo not given), which outcome is on record?
Its outcome is “inactive”.

For `O=S(=O)(O)CCC(F)(F)C(F)(F)C(F)(F)C(F)(F)C(F)(F)C(F)(F)C(F)(F)C(F)(F)F`, which outcome is on record?
Its outcome is “inactive”.

`O=S(=O)(OCC(F)(F)F)C(F)(F)C(F)(F)C(F)(F)C(F)(F)F` was tested. Which outcome did it give?
The outcome was “inactive”.

With `FC(F)(F)C(F)(F)C(F)(F)C(F)(F)C(F)(F)C(F)(F)CC[Si](Cl)(Cl)Cl` as the molecule, how does the outcome read?
Its outcome is “inactive”.

With `NCC(F)(F)C(F)(F)C(F)(F)C(F)(F)C(F)(F)C(F)(F)F` as the molecule, how does the outcome read?
The outcome was “inactive”.

`CCN=C1C=CC(=C(c2ccc(N(CC)CC)cc2)c2ccc(N(CC)CC)cc2)c2ccccc21` was tested. Which AC50 did it give?
Its AC50 is 2.22 µM (active) and 2.19 µM (active).

`C[Si](Cl)(Cl)CCC(F)(F)C(F)(F)C(F)(F)C(F)(F)C(F)(F)C(F)(F)F` was tested. Which outcome did it give?
The outcome was “inactive”.

For `COC(F)(C(F)F)C(F)(F)F` (stereo not given), which outcome is on record?
Its outcome is “inactive”.

How did the AC50 turn out when `NCC(F)(F)C(F)(F)C(F)(F)C(F)(F)C(F)(F)C(F)(F)C(F)(F)C(F)(F)F` was run?
The AC50 was 0.57 µM (active).

And the outcome?
The outcome was “inactive”.

Which outcome does the source give for `OCC(F)(F)C(F)(F)C(F)(F)C(F)(F)C(F)(F)C(F)(F)C(F)(F)C(F)(F)CO` here?
Its outcome is “inactive”.

For `OCCCCC(F)(F)C(F)(F)C(F)(F)C(F)(F)F`, which outcome is on record?
The outcome was “inactive”.

Which outcome does the source give for `O=C(Cl)C(F)(F)C(F)(F)C(F)(F)C(F)(F)C(F)(F)C(F)(F)F` here?
Its outcome is “inactive”.

How did the outcome turn out when `O=S(=O)(Cl)C(F)(F)C(F)(F)C(F)(F)C(F)(F)C(F)(F)C(F)(F)C(F)(F)C(F)(F)F` was run?
Its outcome is “inactive”.

Which outcome does the source give for `O=C=NCc1cccc(CN=C=O)c1` here?
Its outcome is “inactive”.
